This passage reports z-score and composite z-score results from PubChem BioAssay.

A short description of assay [1]: optical density shifts of acrAB sulA E. coli – strain DRC41, OD650, 48 h, E. coli filamentation inducer project, primary screen (AID 1152).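 Further: E. coli MC1000 strain DRC41 lacking acrAB efflux pump and sulA.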 The note with it: higher = more signal, called active from +8 up or from −8 down.
The nature of assay [2]: probe aLefty1 binding on compound microarray – biochemical, small-molecule microarray, 635/667 nm fluorescence, primary screen (AID 1153).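 Further: score merges spot fluorescence with signal-to-noise ratio from the scanned slide images.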 The note with it: higher = more signal.
Assay [3] is described as follows: plasmodial surface anion channel blockers, osmotic lysis – cell-based, P. falciparum Indochina, OD700, 1 h, primary screen (AID 1154). The note with it: P. falciparum Indochina infected RBC osmotic lysis, higher = more signal, called active from +8 up or from −8 down.
The nature of assay [4]: plasmodial surface anion channel blockers, osmotic lysis – cell-based, P. falciparum Indochina, OD700, 2 h, primary screen (AID 1155).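 Further: lysis reports solute entry through the parasite surface anion channel PSAC.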 Conditions: P. falciparum Indochina infected erythrocytes, higher = more signal, called active from +8 up or from −8 down.
The nature of assay [5]: changes in parasitized red cell lysis, either direction – P. falciparum Indochina, OD700, 3 h, PSAC antagonist project, primary screen (AID 1156). The note with it: P. falciparum-infected erythrocytes, osmotic lysis, higher = more signal, called active from +8 up or from −8 down.
Assay [6] can be described thus: plasmodial surface anion channel blockers, osmotic lysis – cell-based, P. falciparum Indochina, OD700, 18 h, primary screen (AID 1157). The note with it: P. falciparum Indochina infected erythrocytes, osmotic lysis OD700, 18 h; higher = more signal, called active from +8 up or from −8 down.
A short description of assay [7]: S6 kinase pathway phospho-S6 level changes – cell-based, A549, cytoblot, luminescence, serum-stimulated, primary screen (AID 1158).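 Further: serum-stimulated A549 lung adenocarcinoma cells; signal is phosphorylated S6 detected by cytoblot immunostaining with HRP secondary.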 The note with it: 5 h, higher = more signal.
The target of assay [8] is NADPH oxidase 2 (Homo sapiens) (UniProt P04839). The experiment in a line: compounds shifting NOX2 Amplex Red fluorescence – cell-based, HEK293-NOX2, PMA-stimulated, NOX inhibitor project, primary screen (AID 1159). Further: test concentration not given here. Conditions: 45 min, higher = more signal, called active from +8 up or from −8 down.
For assay [9], the target named is NADPH oxidase 4 (Homo sapiens) (UniProt Q9NPH5). As to the kind of experiment: compounds shifting NOX4 Amplex Red fluorescence – cell-based, HEK293-NOX4, tetracycline-induced, NOX inhibitor project, primary screen (AID 1160). Conditions: HEK293-NOX4, Amplex Red H2O2 fluorescence, 45 min; higher = more signal, called active from +8 up or from −8 down.
The target in assay [10] is NADPH oxidase 5 (Homo sapiens) (UniProt Q96PH1). As to the kind of experiment: compounds shifting NOX5 Amplex Red fluorescence – cell-based, HEK293-NOX5, NOX inhibitor project, primary screen (AID 1161). Conditions: HEK293-NOX5, ionomycin, 45 min, higher = more signal.
Assay [11] is described as follows: compound effects on lung adenocarcinoma cell viability – A549, calcein-AM fluorescence, 48 h, basal, profiling panel (AID 1162). Further: test concentration not given here. The note with it: higher = more signal.
Assay [12] is described as follows: compound effects on differentiated 3T3-L1 adipocyte viability – cell-based, 3T3-L1 adipocytes, calcein-AM fluorescence, 48 h, basal, profiling panel (AID 1163). Further: test concentration not given here. Conditions: 3T3-L1 adipocytes viability, higher = more signal.
Assay [13] in a line: compound effects on hepatocellular carcinoma cell viability – HepG2, calcein-AM fluorescence, 48 h, basal, profiling panel (AID 1164). Further: test concentration not given here. The note with it: higher = more signal.
A short description of assay [14]: compound effects on multiple myeloma cell viability – MM1S, calcein-AM fluorescence, 48 h, basal, profiling panel (AID 1165).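 Further: viability of MM1S multiple myeloma cells under basal unstimulated conditions; test concentration not given here.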 The note with it: higher = more signal.
Assay [15] in a line: calcein-AM signal in unstimulated myeloma cells – cell-based, calcein-AM fluorescence, 48 h, PK04 Diversity Set, profiling panel (AID 1166).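 Further: cells grown under basal conditions without added stimulus; test concentration not given here.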 Conditions: RPMI8226 myeloma viability, higher = more signal.
A short description of assay [16]: JC-1 mitochondrial signal, unstimulated HepG2 cells – cell-based, JC-1 fluorescence, 24 h, 100 nL compound, profiling panel (AID 1167). Further: test concentration not given here. The note with it: HepG2 mitochondrial potential, higher = more signal.
Assay [17] can be described thus: JC-1 mitochondrial signal, unstimulated adipocytes – cell-based, JC-1 fluorescence, 3T3-L1 adipocytes, 24 h, 100 nL compound, profiling panel (AID 1168). Further: test concentration not given here. The note with it: JC-1 mitochondrial fluorescence, higher = more signal, called active from +8 up or from −8 down.
The nature of assay [18]: JC-1 mitochondrial signal, unstimulated myeloma cells – cell-based, JC-1 fluorescence, RPMI8226, 24 h, 100 nL compound, profiling panel (AID 1169). Further: test concentration not given here. The note with it: JC-1 mitochondrial potential fluorescence, higher = more signal.
Assay [19] in a line: JC-1 mitochondrial signal, unstimulated MM1S myeloma – cell-based, JC-1 fluorescence, 24 h, 100 nL compound, profiling panel (AID 1170). Further: test concentration not given here. Conditions: MM1S mitochondrial potential, higher = more signal.
Assay [20] can be described thus: resazurin metabolic signal in A549 cells – cell-based, resazurin fluorescence, 24 h, PK04 Diversity Set, profiling panel (AID 1171). Further: test concentration not given here. The note with it: A549 viability, higher = more signal, called active from +8 up or from −8 down.

Each structure is given as a SMILES string. Calls of active or inactive are those of the source.

NADPH oxidase 5 (Homo sapiens), sequence (Q96PH1 whole entry, looked up): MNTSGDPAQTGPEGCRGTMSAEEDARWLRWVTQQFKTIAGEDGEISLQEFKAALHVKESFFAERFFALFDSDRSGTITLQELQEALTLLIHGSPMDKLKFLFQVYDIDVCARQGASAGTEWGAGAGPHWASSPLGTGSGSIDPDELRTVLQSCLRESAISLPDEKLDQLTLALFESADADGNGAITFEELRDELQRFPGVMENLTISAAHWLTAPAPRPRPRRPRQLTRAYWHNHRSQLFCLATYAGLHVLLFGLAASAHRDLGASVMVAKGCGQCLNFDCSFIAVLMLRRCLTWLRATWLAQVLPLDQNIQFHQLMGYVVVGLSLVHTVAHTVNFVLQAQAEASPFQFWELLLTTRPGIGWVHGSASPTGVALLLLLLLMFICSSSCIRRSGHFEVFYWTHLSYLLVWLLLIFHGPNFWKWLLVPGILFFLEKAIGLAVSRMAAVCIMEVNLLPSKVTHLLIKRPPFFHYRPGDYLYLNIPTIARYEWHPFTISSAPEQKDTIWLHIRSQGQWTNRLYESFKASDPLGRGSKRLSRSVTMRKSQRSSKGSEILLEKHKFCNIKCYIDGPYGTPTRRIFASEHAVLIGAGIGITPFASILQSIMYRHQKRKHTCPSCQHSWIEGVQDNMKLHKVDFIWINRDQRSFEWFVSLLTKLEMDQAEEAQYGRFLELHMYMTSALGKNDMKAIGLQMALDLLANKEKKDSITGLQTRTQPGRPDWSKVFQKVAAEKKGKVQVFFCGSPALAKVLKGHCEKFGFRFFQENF
NADPH oxidase 4 (Homo sapiens), sequence (Q9NPH5 whole entry, looked up): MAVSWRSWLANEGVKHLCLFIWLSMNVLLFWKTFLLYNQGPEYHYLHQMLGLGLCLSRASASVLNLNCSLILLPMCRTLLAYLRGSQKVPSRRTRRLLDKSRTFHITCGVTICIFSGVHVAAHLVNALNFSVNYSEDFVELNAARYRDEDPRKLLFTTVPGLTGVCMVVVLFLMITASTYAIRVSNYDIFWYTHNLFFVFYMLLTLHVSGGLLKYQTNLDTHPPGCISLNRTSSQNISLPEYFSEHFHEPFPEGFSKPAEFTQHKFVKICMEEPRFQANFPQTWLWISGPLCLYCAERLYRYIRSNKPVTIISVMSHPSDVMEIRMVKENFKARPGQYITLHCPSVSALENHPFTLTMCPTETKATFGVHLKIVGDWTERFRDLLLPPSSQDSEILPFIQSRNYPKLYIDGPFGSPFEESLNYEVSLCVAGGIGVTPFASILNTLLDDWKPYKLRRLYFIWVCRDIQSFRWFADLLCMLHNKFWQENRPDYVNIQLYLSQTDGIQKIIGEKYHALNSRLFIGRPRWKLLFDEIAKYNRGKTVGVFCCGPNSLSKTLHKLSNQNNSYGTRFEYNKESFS
NADPH oxidase 2 (Homo sapiens), sequence (P04839 whole entry, looked up): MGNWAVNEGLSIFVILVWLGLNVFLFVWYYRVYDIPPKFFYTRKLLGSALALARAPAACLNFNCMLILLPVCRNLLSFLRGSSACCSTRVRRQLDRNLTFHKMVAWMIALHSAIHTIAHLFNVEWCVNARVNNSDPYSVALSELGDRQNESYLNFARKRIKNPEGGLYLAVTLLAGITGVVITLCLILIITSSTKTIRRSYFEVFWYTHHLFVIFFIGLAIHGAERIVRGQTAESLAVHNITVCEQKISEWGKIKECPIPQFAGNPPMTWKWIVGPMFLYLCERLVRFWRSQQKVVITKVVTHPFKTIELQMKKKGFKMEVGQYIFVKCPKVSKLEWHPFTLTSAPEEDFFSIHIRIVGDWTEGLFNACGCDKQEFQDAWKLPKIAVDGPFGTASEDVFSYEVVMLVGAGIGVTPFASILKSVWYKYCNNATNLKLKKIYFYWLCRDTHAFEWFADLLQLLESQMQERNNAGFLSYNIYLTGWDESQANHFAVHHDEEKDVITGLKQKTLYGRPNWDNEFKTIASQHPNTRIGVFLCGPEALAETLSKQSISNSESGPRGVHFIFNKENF

As to `C=CC[C@@]1(C(=O)NCCN2CCOCC2)N=C(c2ccc(OCCCO)cc2)O[C@@H]1c1ccccc1N=[N+]=[N-]`, the z-score in assay [1] is 0.301 (inactive); in [3] it was 31.2 (active); in assay [4] it was 31.8 (active); in assay [5] it was 2.48 (inactive); in [6] it was 2.95 (inactive); in assay [7] it was -0.291. Further, the z-score was -1.67 (inactive) in assay [8]; 0.0137 (inactive) in assay [9]; -1.73 in [10]; 0.391 in assay [11]; -0.187 in assay [12]; 0.55 in assay [13]. Moreover, the z-score in [14] is -0.669; in assay [15] it was -0.394; in [16] it was 1.42; in [17], 0.602 (inactive); in [18], -0.244; in [19] it was -0.322. Besides, in assay [20], the z-score is -0.0072 (inactive). The composite z-score in assay [2] was 0.144.
As to `COc1cc2c(cc1OC)CN(C(=O)[C@H]1[C@@H]3C(=O)O[C@@H](c4ccccc4)[C@@H](c4ccccc4)N3[C@@H](c3ccc(O)cc3)[C@]13C(=O)Nc1ccc(C#CCCO)cc13)CC2`, the z-score in assay [1] is 0.675 (inactive); in assay [3], 1.06 (inactive); in [4] it was 0.736 (inactive); in [5], 1.15 (inactive); in assay [6] it was 0.689 (inactive); in [7], 0.503. The z-score in assay [8] is 1.38 (inactive); in [9], -0.0637 (inactive); in assay [10], 1.08; in assay [11], 0.0351; in [12], 1.04; in assay [13], -0.162. Further, the z-score is -0.233 in assay [14]; -1.46 in assay [15]; -1.46 in assay [16]; 0.292 (inactive) in assay [17]; -0.568 in [18]; 0.0874 in [19]. For the same molecule, the z-score in [20] was 0.125 (inactive). For the same molecule, the composite z-score in [2] was -0.147.
As for `CC#CC(=O)Oc1ccccc1C=CC(=O)OCC`, the z-score in assay [1] is -0.158 (inactive); in assay [3] it was 8.09 (active); in assay [4] it was 1.47 (inactive); in [5] it was 0.692 (inactive); in assay [6], 0.903 (inactive); in [7], -0.275. Besides, the z-score in assay [8] is -0.405 (inactive); in [9], -0.806 (inactive); in [10], 1.8; in assay [11], -1.54; in assay [12], -0.228; in [13], -0.749. Moreover, the z-score in assay [14] is -3.27; in assay [15], -2.23; in assay [16], -0.739; in assay [17], 0.161 (inactive); in assay [18] it was 0.849; in [19], -0.259. For the same molecule, in [20], the z-score was 1.5 (inactive). Further, the composite z-score in [2] was -0.0011.
`COC(=O)[C@@]1(Cc2ccccc2)[C@H]2c3cc(C(=O)N(C)C)n(Cc4ccsc4Br)c3C[C@H]2CN1C(=O)c1ccccc1`: the z-score in assay [1] was -0.775 (inactive); in assay [3], 6.57 (inactive); in assay [4], 1.07 (inactive); in [5] it was 0.923 (inactive); in [6] it was 1.25 (inactive); in [7] it was -0.259. Moreover, the z-score in assay [8] was -0.111 (inactive); in assay [9], 0.106 (inactive); in assay [10], 0.723; in [11], 0.209; in assay [12], -1.34; in [13], 0.369. For the same molecule, the z-score is -1.13 in [14]; -1.34 in assay [15]; 1.17 in assay [16]; 0.332 (inactive) in [17]; -0.776 in [18]; -2 in assay [19]. In addition, the z-score in assay [20] was -2.34 (inactive). This molecule also gave a composite z-score in assay [2] of 1.04.
In the case of `COc1cc2c(cc1O)C(C1CC1)N(Cc1sc3ccccc3c1Cl)CC2` (stereo not given), the z-score in assay [1] is -1.54 (inactive); in assay [3], 13.1 (active); in assay [4] it was 3.41 (inactive); in [5], -0.449 (inactive); in assay [6] it was 1.33 (inactive); in assay [7], -0.0956. Also, the z-score in assay [8] was -4.57 (inactive); in assay [9], -2.68 (inactive); in assay [10] it was -3.45; in assay [11], -4; in assay [12], 0.0337; in assay [13] it was -4.15. Moreover, the z-score in assay [14] was -3.32; in assay [15], -4.44; in assay [16] it was -3.67; in assay [17], -1.07 (inactive); in assay [18] it was -0.858; in [19], -0.539. Further, in assay [20], the z-score was -0.663 (inactive). In addition, the composite z-score in [2] is -0.0162.
